Data taken from PubChem BioAssay AID720580 (National Center for Advancing Translational Sciences (NCATS), 2013).
Where “and” joins values, the source holds several entries; their conditions need not be identical. Identical values can stand only once. About 1,500 (0.45%) of roughly 330,000 compounds were called active. Entries that show only a call come without a potency. Inconclusive results (about 6%) are left out. Calls come from the whole dose curve; tested in A549 cells. For the sample, actives were picked, then their nearest neighbours and some compounds at random. Some compounds were tested as several samples or in several runs, with calls that do not always agree.

assay: qHTS for Stage-Specific Inhibitors of Vaccinia Orthopoxvirus: Venus Reporter Primary qHTS; conditions: Vaccinia virus Venus reporter expression, fluorescence; series mostly up to 36.5 µM; note: nearly all actives have a fitted effect of over 30% in size
Potency is the fitted concentration of half-maximal effect.

Row | SMILES | Potency
1 | COc1ccc(-c2c(C)cc3oc(=O)cc(-c4ccccc4)c3c2C)cc1OC | inactive
2 | COc1ccc(S(=O)(=O)N2CCCCC2c2cc(C(=O)NCc3ccc(F)cc3)no2)cc1 (stereo not drawn) | inactive
3 | CCOc1ccc(/C=N/NC(N)=S)cc1 | 1 µM (active)
4 | CC1=C(C(=O)N(C(C)C)C(C)C)CC(CC(=O)NCCCCc2ccccc2)C(=O)N1CCC1=CCCCC1 (stereo not drawn) | inactive
5 | C=CC[C@@H](CC(=O)N[C@H](CO)Cc1ccccc1)C(=O)N[C@H](C)COC(=O)[C@@H](CC=C)Cc1ccc(F)cc1 | inactive
6 | CC(=O)/C(=N\Nc1ccc(Cl)cc1Cl)Sc1cccc2cccnc12 | 10 µM (active)
7 | CCOC(=O)[C@]12CCC=C1N(CCC1=CCCCC1)C(=O)[C@H](CC(=O)NCc1ccc(C)o1)C2 | inactive
8 | CC(=O)c1cccc(-c2cnc3c(NC=O)cc(-c4cccc(C(=O)N(C)C)c4)cn23)c1 | inactive
9 | Cc1ccc(S(=O)(=O)N2CCN(c3ncnc4ccccc34)CC2)cc1 | inactive
10 | CCCc1ccc(C(O)c2ncc(-c3cccc(OC)c3)[nH]2)cc1 (stereo not drawn) | inactive
11 | CC1=C(C(=O)Nc2ccccc2)S(=O)(=O)CCO1 | 0.794 µM (active)
12 | CCn1c(=O)c(=O)[nH]c2c(=O)oc3ccc(S(=O)(=O)Nc4ccc(OC)cc4)cc3c21 | inactive
13 | CC[C@H]1CN2CCc3cc(OC)c(OC)cc3[C@@H]2C[C@@H]1C[C@H]1NCCc2cc(OC)c(OC)cc21 | 0.562 µM (active)
14 | CCOC(=O)[C@]12CCCC=C1N(CCC1=CCCCC1)C(=O)[C@H](CC(=O)N1CCOCC1)C2 | inactive
15 | CCC(C)N(c1ccc(/C=C/c2ccnc3ccccc23)cc1)C(C)CC (stereo not drawn) | inactive
16 | Cc1ccc(NC(=O)NC(=O)c2ccccc2)cc1F | inactive
17 | Cn1c(=O)[nH]c(=O)c2c1nc(N1CCN(C(c3ccccc3)c3ccccc3)CC1)n2CCO | 12.6 µM (active)
18 | Cc1ccc2nc(-c3ccccc3)c(CC3CCCCC3)n2c1 | inactive
19 | Fc1ccc(N2CCN(Cc3ccc4c(c3)OCO4)CC2)cc1 | inactive
20 | C=CC[C@@H](CC(=O)N[C@H](CO)Cc1ccccc1)C(=O)N[C@@H](COC(=O)[C@@H](CC=C)Cc1ccc(F)cc1)Cc1c[nH]c2ccccc12 | inactive
21 | CCc1ccc(-c2nn(-c3ccccc3)cc2CSC(=N)N)cc1 | 11.2 µM (active)
22 | CN(C)CCNC(=O)Nc1cccc(Cl)c1Cl | inactive
23 | CCOC1=C2[C@@H](CN(S(=O)(=O)c3ccc(C)cc3)[C@H]2c2ccccc2F)[C@H]2C(=O)N(Cc3ccccc3)C(=O)[C@H]2C1 | inactive
24 | CC1(C)OC(=O)C2=C(C[C@@H](C3CCCCC3)O[C@@H]2c2ccc(Cl)cc2)O1 | inactive
25 | c1ccc2c(c1)[I+]c1ccccc1-2 | inactive and 10 µM (active)
26 | OC(CBr)C[n+]1cccc2cc(Br)ccc21 (stereo not drawn) | inactive
27 | CN(N=O)c1ccc(C=C2c3ccccc3-c3ccccc32)cc1 | inactive
28 | CC1=C(C(=O)Nc2ccccc2)SCCO1 | inactive
